Measurements: PubChem BioAssay (Tox21)
Results filed as inconclusive are left out. Calls of active or inactive are those of the source. Unless noted, calls follow the shape of the dose curve; as a rule, active = well fitted curve in the direction sought with a large enough effect in the repeat runs; inconclusive = weak or mixed curves; inactive = no such curve, though single readings can be large; an effect the other way counts as inactive or inconclusive.

Experiments:
[1] = qHTS assay to identify small molecule agonists of the vitamin D receptor (VDR) signaling pathway - cell viability counter screen (AID 743224); also: series mostly up to about 63 µM; nearly all actives have a fitted effect of over 50% in size
Outline: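 Counter screen run in the same wells as the VDR-bla reporter assay: CellTiter-Glo luminescence, 30 min at room temperature, after 16 h compound treatment at 37C of cells pre-plated for 4 h.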

[2] = qHTS assay to identify small molecule antagonists of the vitamin D receptor (VDR) signaling pathway - cell viability counter screen (AID 743225); also: nearly all actives have a fitted effect of over 50% in size
Outline: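 Cytotoxicity toward the VDR-bla HEK 293T line was scored by ATP-based CellTiter-Glo luminescence, read in the wells already used for the beta-lactamase readout after 16 h compound treatment under 3 nM 1-alpha,25-dihydroxyvitamin D3 stimulation.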

[3] = qHTS assay to identify small molecule agonists of the NFkB signaling pathway - cell viability counter screen (AID 1159515; calls by dose curve; also: series mostly up to about 61 µM; nearly all actives have a fitted effect of over 55% in size)
Outline: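 Read by CellTiter-Glo luminescence (30 min, room temperature) in the wells also used for the beta-lactamase FRET read. ME-180 NFkB-bla cells at 2,000 per well were plated overnight, then exposed to compound for 5 hr at 37 C.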

[4] = qHTS assay to identify small molecule agonists of the endoplasmic reticulum stress response signaling pathway (AID 1159516; active = well fitted activation curve with a large enough effect in the signal ratio in the repeat runs, not every such curve was filed as active; the % refers to the signal ratio)
Outline: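 Ratiometric FRET readout (405 nm excitation; 460 and 530 nm emission) of a beta-lactamase gene driven by the ER stress response element, after 2 hr substrate loading. HeLa ESRE-bla cells were seeded overnight and treated with compounds for only 5 hr at 37 C.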

[5] = qHTS assay to identify small molecule agonists of the endoplasmic reticulum stress response signaling pathway - cell viability counter screen (AID 1159517; calls by dose curve; also: series mostly up to about 61 µM; nearly all actives have a fitted effect of over 50% in size)
Outline: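 Cytotoxicity of test compounds toward ESRE-bla HeLa cells was assessed after 5 hr exposure. The luminescent CellTiter-Glo signal was measured 30 min after reagent addition.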

[6] = qHTS assay to identify small molecule antagonists of the retinoid-related orphan receptor gamma (ROR-gamma) signaling pathway - cell viability counter screen (AID 1159520); also: nearly all actives have a fitted effect of over 50% in size
Outline: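 Tet-on ROR gamma CHO cells (1,000/well) were plated 4 hr, given compounds in DMSO for 2 hr at 37 C, then induced with 1 uM final doxycycline for 16 hr. Viability was read as ATP by CellTiter-Glo luminescence after 30 min.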

[7] = target: Nuclear receptor ROR-gamma (Homo sapiens) (UniProt P51449); assay: qHTS assay to identify small molecule antagonists of the retinoid-related orphan receptor gamma (ROR-gamma) signaling pathway (AID 1159521)
Outline: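 Readout: ONE-Glo luciferase luminescence, 30 min at room temperature. System: Tet-on RORγ CHO, RORE-LUC. Sequence: compound 2 h, doxycycline 1 uM final, 16 h at 37 C.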

[8] = qHTS assay to identify small molecule agonists of the AP-1 signaling pathway - cell viability counter screen (AID 1159525; calls by dose curve; also: nearly all actives have a fitted effect of over 55% in size)
Outline: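 Each titration point was normalised to DMSO and tetra n-octyl ammonium bromide controls. The read was Cell Titer Glo luminescence after 30 min at RT, following 5 h compound exposure of ME-180 AP-1-bla cells at 37 °C.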

[9] = qHTS assay to identify small molecule agonists of the AP-1 signaling pathway (AID 1159526; calls by dose curve)
[10] = target: Retinoic acid receptor RXR-alpha (Homo sapiens) (UniProt P19793); assay: qHTS assay to identify small molecule agonists of the RXR signaling pathway (AID 1159527; calls by dose curve; also: nearly all actives have a fitted effect of over 35% in size)
Outline: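 Reporter activation is measured as beta-lactamase activity via FRET substrate cleavage (emission 460/530 nm) in HEK 293T cells expressing an RXR-alpha-driven bla construct, following 16 hr compound exposure at 37 C.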

[11] = qHTS assay to identify small molecule agonists of the RXR signaling pathway - cell viability counter screen (AID 1159529)
Outline: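 Tox21 10K compounds were tested for cytotoxicity against GeneBLAzer RXR-alpha HEK 293T cells grown in 2% charcoal-stripped FBS. Exposure lasted 16 hr at 37 C, 5% CO2; viability read by CellTiter-Glo luminescence.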

[12] = qHTS assay to identify small molecule antagonists of the retinoid acid receptor (RAR) signaling pathway - cell viability counter screen (AID 1159551); also: nearly all actives have a fitted effect of over 35% in size
Outline: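 Cytotoxicity counter screen: ATP content quantified by CellTiter-Glo luminescence in C3RL4 cells treated 6 hr at 37 C with compound and retinol (1 uM final). Cells plated at 1,000/well and cultured overnight before dosing.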

[13] = qHTS assay to identify small molecule antagonists of the retinoic acid receptor (RAR) signaling pathway (AID 1159552; also: nearly all actives have a fitted effect of over 50% in size)
Outline: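 Overnight-plated C3RL4 reporter cells get compound, then retinol to 1 uM final; plates sit 6 hr at 37 C, 5% CO2. A luciferase reagent is added and light output recorded after 30 min at room temperature.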

[14] = qHTS assay to identify small molecule agonists of the retinoic acid receptor (RAR) signaling pathway (AID 1159553)
Outline: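 Luminescence was measured 30 min after luciferase reagent addition at room temperature. Before that, C3RL4 reporter cells (1,000 per well, plated overnight) were treated with compound for 6 hr at 37 C and 5% CO2.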

[15] = qHTS assay to identify small molecule antagonists of the estrogen related receptor (ERR) signaling pathway - cell viability counter screen (AID 1224818);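 also: series mostly up to about 46 µM; viability measured after 17.5 h of compound exposure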
Outline: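 Cytotoxicity counter screen: fluorescence from CellTiter-Fluor, added after 17.5 h compound exposure at 37 C and read 30 min later. ERR cell line seeded at 2,000 cells/well, preincubated 6 h before dosing.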

[16] = qHTS assay to identify small molecule antagonists of the estrogen related receptor (ERR) signaling pathway (AID 1224819)
Outline: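 LOPAC library screened for antagonism as reduced One-Glo luminescence in ERR reporter cells (2,000/well). Compounds were added after 6 h pre-incubation and left 18 h at 37C; reading followed a 30 min room-temperature reagent step.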

[17] = qHTS assay to identify small molecule agonists of the estrogen related receptor (ERR) signaling pathway (AID 1224820)
Outline: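 Luminescence readout (One-Glo, 30 min RT) from NTP-supplied ERR cell line exposed to compounds for 18 h at 37 C. Cells seeded 2,000 per well and pre-incubated 6 h before pin-tool compound transfer.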

[18] = tested on: estrogen-related receptor alpha (ERRalpha) with PGC-1alpha coactivator, human; assay: qHTS assay to identify small molecule antagonists of the estrogen related receptor signaling pathway with the pleiotropic PPARgamma coactivator (PGC) (AID 1224821; calls by dose curve)
Outline: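 PGC/ERR reporter cells; 6 h pre-incubation 37 C/5% CO2; pin-tool compound in DMSO, 18 h 37 C; One-Glo added, 30 min RT; luminescence read. qHTS antagonist mode.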

[19] = qHTS assay to identify small molecule antagonists of the estrogen related receptor signaling pathway with the pleiotropic PPARgamma coactivator (PGC) cell viability counter screen (AID 1224822; also: series mostly up to about 46 µM)
Outline: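 Viability counter-screen read by fluorescence intensity after 30 min with CellTiter-Fluor at 37 C; PGC/ERR reporter cells were exposed to compounds for 17.5 h at 37 C following a 6 h preincubation.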

Measured: Potency

Chain of Retinoic acid receptor RXR-alpha (Homo sapiens) (P19793 whole entry, looked up): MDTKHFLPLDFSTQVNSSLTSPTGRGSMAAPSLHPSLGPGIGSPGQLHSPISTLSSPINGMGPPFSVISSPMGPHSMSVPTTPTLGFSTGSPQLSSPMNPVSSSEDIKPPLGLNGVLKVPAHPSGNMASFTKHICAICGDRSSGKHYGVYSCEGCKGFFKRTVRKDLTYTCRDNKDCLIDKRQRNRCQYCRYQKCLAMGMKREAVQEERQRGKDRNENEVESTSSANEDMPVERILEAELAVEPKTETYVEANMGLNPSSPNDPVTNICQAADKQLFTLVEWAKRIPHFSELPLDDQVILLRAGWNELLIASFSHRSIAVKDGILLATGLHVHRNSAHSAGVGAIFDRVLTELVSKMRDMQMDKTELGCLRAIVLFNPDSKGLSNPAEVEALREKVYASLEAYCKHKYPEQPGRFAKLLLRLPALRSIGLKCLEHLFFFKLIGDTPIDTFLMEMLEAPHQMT

CCOC(N)=O
inactive: [1] | [2] | [3] | [4] | [5] | [6] | [7] | [8] | [9] | [10] | [11] | [12]

Cn1c(=O)c2c(ncn2C)n(C)c1=O
inactive: [1] | [2] | [3] | [4] | [5] | [6] | [7] | [8] | [9] | [11] | [12] | [13] | [14] | [15] | [16] | [17] | [18] | [19]

O=C1NC(=O)C(c2ccccc2)(c2ccccc2)N1
inactive: [1] | [2] | [3] | [4] | [5] | [6] | [7] | [8] | [9] | [11] | [12] | [15] | [19]

CN(N=O)C(=O)N[C@@H]1[C@@H](O)[C@H](O)[C@@H](CO)O[C@@H]1O
inactive: [1] | [2] | [3] | [4] | [5] | [6] | [7] | [8] | [9] | [11] | [12] | [13] | [14]

C=C(C)C(=O)OCC(C)O (stereo unspecified)
inactive: [1] | [2] | [3] | [4] | [5] | [6] | [7] | [8] | [9] | [11] | [12] | [13] | [14]

CCCCCCCC(=O)OCC(COC(=O)CCCCCCC)OC(=O)CCCCCCC
inactive: [1] | [2] | [3] | [4] | [5] | [6] | [7] | [8] | [9] | [11] | [12] | [13] | [14]

Cc1cccc(C)c1
inactive: [1] | [2] | [3] | [4] | [5] | [6] | [7] | [8] | [9] | [10] | [11] | [12]

CC(=O)Nc1c(I)c(NC(C)=O)c(I)c(C(=O)O)c1I
inactive: [3] | [4] | [5] | [6] | [7] | [8] | [9] | [11] | [12] | [14]

CCCC[P+](CCCC)(CCCC)CCCC
inactive: [1] | [2] | [3] | [4] | [5] | [6] | [7] | [8] | [9] | [11] | [12] | [14]
